In PubChem BioAssay (EPA / NIEHS) one finds AC50 and outcome data, which are given here for three compounds.

SMILES strings stand for the structures. Values joined by “and” are separate entries in the source; they are usually repeats but may differ in a detail not shown here. Equal entries are not always repeated. Active and inactive are the calls of the source. The calls were made as follows: active = hit-call score of the fitted dose curve at least 0.9, where 1 is the maximum; inactive = score below 0.9.

Conditions in all cases: mRNA level, 48 h; actives raise or lower the signal
Read-out in experiment [1]: Fatty acid synthase (Homo sapiens) (UniProt P49327)
In words: LTEA_HepaRG_FASN: Life Technologies and Expression Analysis (LTEA) Assay for Fatty Acid Synthase (FASN) using HepaRG (AID 2283448). In short, it runs like this:
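In human HepaRG cultures, 48 h chemical exposure (up to 100 uM, 0.5% DMSO) preceded TaqMan qRT-PCR of FASN.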

Read-out in experiment [2]: Cyclin D2 (CCND2), CCND2 (gene 894)
The experiment can be described thus: LTEA_HepaRG_CCND2: Life Technologies and Expression Analysis (LTEA) Assay for Cyclin D2 (CCND2) using HepaRG (AID 2283449). A digest of the protocol:
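CCND2 transcript levels, quantified by qRT-PCR and normalised to three housekeeping genes, were fitted bidirectionally against 0.5% DMSO. HepaRG cultures were dosed 48 h in duplicate with an 8-point half-log series up to 100 uM.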

Read-out in experiment [3]: Cyclin Dependent Kinase Inhibitor 1A (CDKN1A), CDKN1A (gene 1026)
In words: LTEA_HepaRG_CDKN1A: Life Technologies and Expression Analysis (LTEA) Assay for Cyclin Dependent Kinase Inhibitor 1A (CDKN1A) using HepaRG (AID 2283450). In short, it runs like this: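 Cryopreserved HepaRG cells were plated and cultured 48 h, then switched to serum-free induction medium. Chemicals (eight half-log concentrations, top 100 uM, 0.5% DMSO) were applied for 48 h. Lysates underwent qRT-PCR for CDKN1A with housekeeping normalization.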

Read-out in experiment [4]: Cyclin D1 (CCND1), CCND1 (gene 595)
In words: LTEA_HepaRG_CCND1: Life Technologies and Expression Analysis (LTEA) Assay for Cyclin D1 (CCND1) using HepaRG (AID 2283451).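 As to AC50: TaqMan qRT-PCR transcript level normalised to ACTB GAPDH and POLR2A housekeeping genes.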 In short, it runs like this: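 Human liver HepaRG line; 48 h dosing, 8 conc. ≤100 uM, 0.5% DMSO; TaqMan qRT-PCR mRNA, 3 housekeeping genes; bidirectional curve fit vs DMSO.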

Read-out in experiment [5]: catalase (CAT), CAT (gene 847)
In words: LTEA_HepaRG_CAT: Life Technologies and Expression Analysis (LTEA) Assay for catalase (CAT) using HepaRG (AID 2283452).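 As to AC50: TaqMan qRT-PCR signal normalized to ACTB GAPDH and POLR2A housekeeping genes.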 In short, it runs like this: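 Expression of CAT was quantified by TaqMan qRT-PCR with ACTB/GAPDH/POLR2A normalization after 48 h chemical exposure of HepaRG. Eight-point half-log series, top 100 uM, in 0.5% DMSO; gain or loss fitted against vehicle.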

Read-out in experiment [6]: flavin-containing dimethylaniline monooxygenases 3 (FMO3), FMO3 (gene 2328)
The experiment can be described thus: LTEA_HepaRG_FMO3: Life Technologies and Expression Analysis (LTEA) Assay for flavin-containing dimethylaniline monooxygenases 3 (FMO3) using HepaRG (AID 2283453). A digest of the protocol: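 Eight-point concentration-response in serum-free HepaRG cultures (top 100 uM, 0.5% DMSO, 48 h). Read-out: FMO3 mRNA level normalized to three endogenous control genes, fitted bidirectionally versus vehicle.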

Read-out in experiment [7]: Cytochrome P450 (CYP1A1), CYP1A1 (gene 1543)
The experiment can be described thus: LTEA_HepaRG_CYP1A1: Life Technologies and Expression Analysis (LTEA) Assay for Cytochrome P450 (CYP1A1) using HepaRG (AID 2283454). In short, it runs like this: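 Induction of CYP1A1 mRNA in a human hepatic cell line was measured 48 h after dosing, with 1 mM phenobarbital as induction positive control and 0.5% DMSO vehicle as baseline for bidirectional curve fitting.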

Read-out in experiment [8]: CFLAR gene, CFLAR (gene 8837)
The experiment can be described thus: LTEA_HepaRG_CFLAR: Life Technologies and Expression Analysis (LTEA) Assay for CFLAR gene using HepaRG (AID 2283455). In short, it runs like this:
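Transcript level by qRT-PCR (normalized to ACTB, GAPDH and POLR2A) after 48 h chemical exposure of HepaRG cells, top concentration 100 uM with half-log steps, 0.5% DMSO vehicle, duplicates; fitted bidirectionally against DMSO baseline.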

Read-out in experiment [9]: Forkhead box O1 (FOXO1), FOXO1 (gene 2308)
The experiment can be described thus: LTEA_HepaRG_FOXO1: Life Technologies and Expression Analysis (LTEA) Assay for Forkhead box O1 (FOXO1) using HepaRG (AID 2283456). In short, it runs like this:
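FOXO1 transcript quantified by qRT-PCR after 48 h chemical exposure (top 100 uM, half-log steps, 0.5% DMSO) of HepaRG cells, housekeeping-normalized (ACTB/GAPDH/POLR2A). Changes fitted in both directions relative to vehicle.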

Read-out in experiment [10]: growth arrest and DNA damage 45 (GADD45A), GADD45A (gene 1647)
In words: LTEA_HepaRG_GADD45A: Life Technologies and Expression Analysis (LTEA) Assay for growth arrest and DNA damage 45 (GADD45A) using HepaRG (AID 2283458). In short, it runs like this:
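Eight-point concentration-response in HepaRG cells: 48 h chemical exposure, 0.5% DMSO vehicle, top dose 100 uM. Normalized qRT-PCR mRNA readout with bidirectional fitting relative to DMSO.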

Read-out in experiment [11]: Forkhead box O3 (FOXO3), FOXO3 (gene 2309)
The experiment can be described thus: LTEA_HepaRG_FOXO3: Life Technologies and Expression Analysis (LTEA) Assay for Forkhead box O3 (FOXO3) using HepaRG (AID 2283459). A digest of the protocol:
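FOXO3 transcript measured by qRT-PCR (normalized to ACTB, GAPDH, POLR2A) after 48 h exposure of HepaRG cells in serum-free induction medium. Duplicates, eight half-log concentrations up to 100 uM, 0.5% DMSO; gain or loss fitted against DMSO.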

Read-out in experiment [12]: ABC Transporter (ABCB1), ABCB1 (gene 5243)
The experiment can be described thus: LTEA_HepaRG_ABCB1: Life Technologies and Expression Analysis (LTEA) Assay for ABC Transporter (ABCB1) using HepaRG (AID 2283460). In short, it runs like this: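 ABCB1 transcript level measured by TaqMan qRT-PCR against three housekeeping genes after 48 h chemical exposure of differentiated HepaRG cells. Top concentration 100 uM, half-log steps, eight points, 0.5% DMSO vehicle; bidirectional fit relative to DMSO.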

Read-out in experiment [13]: growth arrest and DNA damage 45 (GADD45B), GADD45B (gene 4616)
In words: LTEA_HepaRG_GADD45B: Life Technologies and Expression Analysis (LTEA) Assay for growth arrest and DNA damage 45 (GADD45B) using HepaRG (AID 2283461). A digest of the protocol: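 Values are bidirectional concentration-response fits against 0.5% DMSO controls. Underlying data: qRT-PCR mRNA levels in human HepaRG liver cells treated 48 h in serum-free induction medium, eight concentrations topping at 100 uM.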

Read-out in experiment [14]: ABC Transporter (ABCC3), ABCC3 (gene 8714)
The experiment can be described thus: LTEA_HepaRG_ABCC3: Life Technologies and Expression Analysis (LTEA) Assay for ABC Transporter (ABCC3) using HepaRG (AID 2283462). A digest of the protocol: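 Differentiated HepaRG liver cells receive test chemicals at eight concentrations (max 100 uM) for 48 h. Expression of ABCC3 is quantified by qRT-PCR against ACTB, GAPDH and POLR2A, and activity is fitted in both directions against the DMSO control.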

Read-out in experiment [15]: ABC Transporter (ABCB11), ABCB11 (gene 8647)
The experiment can be described thus: LTEA_HepaRG_ABCB11: Life Technologies and Expression Analysis (LTEA) Assay for ABC Transporter (ABCB11) using HepaRG (AID 2283463). A digest of the protocol:
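ABCB11 transcript levels quantified by TaqMan qRT-PCR against three housekeeping genes after 48 h chemical exposure of HepaRG cultures. Concentrations up to 100 uM in half-log steps, 0.5% DMSO vehicle; both induction and suppression scored.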

Read-out in experiment [16]: ABC Transporter (ABCC2), ABCC2 (gene 1244)
The experiment can be described thus: LTEA_HepaRG_ABCC2: Life Technologies and Expression Analysis (LTEA) Assay for ABC Transporter (ABCC2) using HepaRG (AID 2283464). A digest of the protocol: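 Gene expression of ABCC2 was determined by qRT-PCR in HepaRG cells exposed 48 h to chemicals (highest 100 uM, half-log dilutions). Activity was fitted in both directions relative to 0.5% DMSO vehicle.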

Read-out in experiment [17]: Broad substrate specificity ATP-binding cassette transporter ABCG2 (Homo sapiens) (UniProt Q9UNQ0)
The experiment can be described thus: LTEA_HepaRG_ABCG2: Life Technologies and Expression Analysis (LTEA) Assay for ABC Transporter (ABCG2) using HepaRG (AID 2283465). A digest of the protocol:
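ABCG2 transcript was quantified by TaqMan qRT-PCR against three housekeeping genes in HepaRG cells. Cells were treated in duplicate for 48 h across an 8-point half-log series up to 100 uM, with 0.5% DMSO vehicle. Gain or loss versus DMSO was fit.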

Read-out in experiment [18]: ATP-citrate lyase (ACLY), ACLY (gene 47)
The experiment can be described thus: LTEA_HepaRG_ACLY: Life Technologies and Expression Analysis (LTEA) Assay for ATP-citrate lyase (ACLY) using HepaRG (AID 2283466). A digest of the protocol: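 ACLY mRNA quantified by qRT-PCR on Fluidigm arrays against three housekeeping genes, after 48 h chemical treatment of HepaRG cells (top concentration 100 uM, half-log steps, 0.5% DMSO vehicle). Up- or down-regulation fitted relative to DMSO.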

Read-out in experiment [19]: Peroxisomal acyl-coenzyme A oxidase 1 (ACOX1) gene, ACOX1 (gene 51)
In words: LTEA_HepaRG_ACOX1: Life Technologies and Expression Analysis (LTEA) Assay for Peroxisomal acyl-coenzyme A oxidase 1 (ACOX1) gene using HepaRG (AID 2283467). A digest of the protocol: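 ACOX1 transcript levels were quantified by TaqMan qRT-PCR against three housekeeping genes after 48 h chemical exposure of differentiated human HepaRG cells. Exposure used eight half-log steps topping at 100 uM, 0.5% DMSO vehicle, in duplicate. Bidirectional curve fits were made relative to DMSO.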

Broad substrate specificity ATP-binding cassette transporter ABCG2 (Homo sapiens), sequence (Q9UNQ0 whole entry, looked up): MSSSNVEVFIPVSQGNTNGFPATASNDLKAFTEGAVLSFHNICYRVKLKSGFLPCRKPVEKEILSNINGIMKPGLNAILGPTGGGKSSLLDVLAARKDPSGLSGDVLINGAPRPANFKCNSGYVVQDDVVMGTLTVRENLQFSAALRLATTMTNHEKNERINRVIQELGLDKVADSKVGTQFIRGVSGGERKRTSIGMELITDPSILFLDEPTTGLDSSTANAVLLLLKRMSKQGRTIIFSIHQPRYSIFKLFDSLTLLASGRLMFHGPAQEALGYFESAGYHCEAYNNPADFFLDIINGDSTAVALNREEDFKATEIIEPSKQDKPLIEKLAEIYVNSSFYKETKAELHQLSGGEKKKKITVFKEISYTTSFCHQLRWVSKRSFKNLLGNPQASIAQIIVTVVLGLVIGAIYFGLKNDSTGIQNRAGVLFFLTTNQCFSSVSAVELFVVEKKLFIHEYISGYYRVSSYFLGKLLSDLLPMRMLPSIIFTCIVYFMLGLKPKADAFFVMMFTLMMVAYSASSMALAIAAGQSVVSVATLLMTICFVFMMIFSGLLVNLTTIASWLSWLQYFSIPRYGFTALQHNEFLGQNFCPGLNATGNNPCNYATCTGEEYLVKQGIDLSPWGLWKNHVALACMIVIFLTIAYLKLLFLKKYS
Fatty acid synthase (Homo sapiens), sequence (P49327 whole entry, looked up): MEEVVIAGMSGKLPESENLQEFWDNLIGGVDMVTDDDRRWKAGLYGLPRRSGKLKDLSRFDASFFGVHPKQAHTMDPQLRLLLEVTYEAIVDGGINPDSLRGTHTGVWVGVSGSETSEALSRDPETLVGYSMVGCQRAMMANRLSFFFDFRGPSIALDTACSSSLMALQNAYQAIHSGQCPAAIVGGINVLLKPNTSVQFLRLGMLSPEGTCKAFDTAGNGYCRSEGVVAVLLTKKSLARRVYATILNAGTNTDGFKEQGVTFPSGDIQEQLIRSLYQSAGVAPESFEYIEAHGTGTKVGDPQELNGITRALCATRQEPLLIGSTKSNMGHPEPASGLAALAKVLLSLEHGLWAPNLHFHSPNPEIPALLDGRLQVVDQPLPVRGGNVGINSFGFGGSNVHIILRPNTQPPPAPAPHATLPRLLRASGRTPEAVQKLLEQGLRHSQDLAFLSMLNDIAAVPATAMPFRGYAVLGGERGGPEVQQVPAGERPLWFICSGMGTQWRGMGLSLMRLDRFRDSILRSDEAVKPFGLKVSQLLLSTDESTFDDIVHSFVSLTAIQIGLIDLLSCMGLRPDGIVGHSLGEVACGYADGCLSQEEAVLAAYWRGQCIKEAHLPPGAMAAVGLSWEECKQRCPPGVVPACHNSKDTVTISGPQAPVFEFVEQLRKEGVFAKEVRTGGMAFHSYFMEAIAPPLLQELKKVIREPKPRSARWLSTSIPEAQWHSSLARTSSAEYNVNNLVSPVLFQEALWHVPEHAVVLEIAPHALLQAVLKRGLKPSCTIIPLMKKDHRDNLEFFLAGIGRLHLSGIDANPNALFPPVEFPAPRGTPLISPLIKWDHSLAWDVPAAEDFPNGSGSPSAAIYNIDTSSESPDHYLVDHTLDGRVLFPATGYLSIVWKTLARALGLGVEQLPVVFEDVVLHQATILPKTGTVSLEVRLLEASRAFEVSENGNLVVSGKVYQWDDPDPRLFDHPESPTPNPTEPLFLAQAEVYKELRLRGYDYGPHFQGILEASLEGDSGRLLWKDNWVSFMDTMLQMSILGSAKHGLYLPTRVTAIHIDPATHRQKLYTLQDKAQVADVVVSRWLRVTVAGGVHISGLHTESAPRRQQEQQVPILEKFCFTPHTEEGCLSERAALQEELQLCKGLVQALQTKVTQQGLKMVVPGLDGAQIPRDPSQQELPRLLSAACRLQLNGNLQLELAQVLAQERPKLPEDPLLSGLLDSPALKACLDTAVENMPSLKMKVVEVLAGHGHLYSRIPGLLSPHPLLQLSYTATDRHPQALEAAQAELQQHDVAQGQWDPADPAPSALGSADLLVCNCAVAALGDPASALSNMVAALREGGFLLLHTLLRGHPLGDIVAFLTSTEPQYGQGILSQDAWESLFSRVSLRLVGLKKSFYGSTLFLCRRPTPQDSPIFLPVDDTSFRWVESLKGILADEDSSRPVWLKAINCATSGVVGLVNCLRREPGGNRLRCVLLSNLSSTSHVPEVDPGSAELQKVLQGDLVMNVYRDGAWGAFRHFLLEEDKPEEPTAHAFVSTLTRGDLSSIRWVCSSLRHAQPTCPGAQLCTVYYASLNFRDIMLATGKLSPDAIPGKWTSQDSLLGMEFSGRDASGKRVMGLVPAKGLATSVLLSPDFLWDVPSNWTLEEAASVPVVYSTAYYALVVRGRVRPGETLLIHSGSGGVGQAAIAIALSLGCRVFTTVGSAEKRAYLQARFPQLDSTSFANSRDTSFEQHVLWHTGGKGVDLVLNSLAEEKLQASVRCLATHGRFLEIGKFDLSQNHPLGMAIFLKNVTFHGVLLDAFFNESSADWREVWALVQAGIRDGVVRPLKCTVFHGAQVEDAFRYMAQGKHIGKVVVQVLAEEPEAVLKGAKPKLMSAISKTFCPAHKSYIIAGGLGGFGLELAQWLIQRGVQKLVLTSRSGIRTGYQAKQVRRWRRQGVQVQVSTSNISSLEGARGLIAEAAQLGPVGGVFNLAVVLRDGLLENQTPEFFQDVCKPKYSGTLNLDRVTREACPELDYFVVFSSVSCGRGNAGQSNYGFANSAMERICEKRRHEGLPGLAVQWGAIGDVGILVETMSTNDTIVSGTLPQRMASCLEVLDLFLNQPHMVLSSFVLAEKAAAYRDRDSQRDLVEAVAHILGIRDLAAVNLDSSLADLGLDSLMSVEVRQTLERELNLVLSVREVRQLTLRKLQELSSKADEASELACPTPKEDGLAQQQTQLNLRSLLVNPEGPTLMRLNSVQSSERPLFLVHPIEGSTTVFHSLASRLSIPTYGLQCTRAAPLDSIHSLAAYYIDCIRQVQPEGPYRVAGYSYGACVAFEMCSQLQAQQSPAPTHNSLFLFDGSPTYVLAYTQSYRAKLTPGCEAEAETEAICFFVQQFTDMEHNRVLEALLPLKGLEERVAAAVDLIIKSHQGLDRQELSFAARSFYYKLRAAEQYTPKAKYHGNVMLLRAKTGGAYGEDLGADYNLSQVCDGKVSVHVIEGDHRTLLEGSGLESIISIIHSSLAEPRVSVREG

A word on the AC50: it is the concentration at which the activity in the assay is half-maximal. For `CCOP(=S)(Oc1cnc(C(C)(C)C)nc1)OC(C)C` (stereo unspecified), the AC50 in experiment [1] was 82.4 µM (active); in [4], 50 µM (active); in [5], 5.63 µM (active); in experiment [6] it was 4.99 µM (active); in experiment [7], 35 µM (active); in experiment [12] it was 19.4 µM (active). For the same compound, the AC50 is 1.84 µM (active) in experiment [15], 85.6 µM (active) in experiment [18] and 2.27 µM (active) in experiment [19]. Moreover, the result in experiment [2], in experiment [3], in [8], in experiment [9], in experiment [10] and in experiment [11] was inactive. For the same compound, the result in experiment [13], in experiment [14], in experiment [16] and in [17] was inactive.
Regarding `CN(C)[C@@H]1C(=O)C(C(N)=O)=C(O)[C@@]2(O)C(=O)C3=C(O)c4c(O)cccc4[C@@](C)(O)[C@H]3[C@H](O)[C@@H]12`, the compound was called inactive in [1], in [2], in [3], in experiment [4], in experiment [5] and in experiment [6]. Also, the compound was classed as inactive in experiment [8], in experiment [9], in experiment [10], in [11], in [12] and in experiment [13]. In addition, the outcome in experiment [14], in [15], in experiment [16], in [17], in experiment [18] and in [19] was inactive. Also, the AC50 in [7] is 66.4 µM (active) and 18.3 µM (active).
Turning to `CCCOc1nn(C(=O)NS(=O)(=O)c2ccccc2C(=O)OC)c(=O)n1C`, the compound was classed as inactive in experiment [1], in experiment [3], in [4], in experiment [5], in experiment [6] and in experiment [7]. In addition, the compound was classed as inactive in experiment [8], in experiment [9], in [10], in experiment [11], in [12] and in experiment [13]. Moreover, the call in [14], in experiment [15], in experiment [16], in experiment [17], in experiment [18] and in experiment [19] was inactive.
